Experimental findings from PMC4552634, “A New Set of Chemical Starting Points with Plasmodium falciparum Transmission-Blocking Potential for Antimalarial Drug Discovery” (PLoS ONE, 2015) are described below.

The subject of this test is P. falciparum stage V gametocytes. The arrangement: BacTiter-Glo ATP luminescence viability of purified stage V gametocytes in 384-well plates, per cent inhibition versus DMSO. To be noted: 48 h, 5 µM, inhibitor.

Like-named read-outs stand apart in the source and are kept apart here. Hit rate of the full screen: of about 13,000 compounds, about 3,200 (25%) showed an effect of 50% or more. Some of the results follow.

In general, % Inhibition refers to the relative decrease from the control value, in per cent. As to `CC[C@H]1CN2CC[C@H]1C[C@H]2[C@H](O)c1cc(-c2cccc(C)c2)nc2ccc(OC)cc12` [TCMDC-141191], the “% Inhibition” value stood at 44.26%.
Regarding `CC(C)CN(C)c1ncnc2c1nc(-c1cncc(C#N)c1)n2CCNCc1ccccc1` [TCMDC-136555], the “% Inhibition” value was 12.57%.
Still for that read-out and setting: the figure for `O=C(N[C@@H](Cc1ccccc1)[C@H](O)CNC1CCc2ccccc2C1)c1cc(C2CCCC2)cc(N2CCCC2=O)c1` (stereo partly drawn) [TCMDC-134647] is -1.727%.
With `CC(C)(C)c1ccc(C(=O)NC2CCC(CCN3CCc4ccc(S(C)(=O)=O)cc4CC3)CC2)cc1C(F)(F)F` (stereo not drawn) [TCMDC-141428], the “% Inhibition” value was -32.14%.
As to `CC(C)(CNCc1ccc(Cl)c(Cl)c1)c1nc(-c2ccc(Cl)c(O)c2)c(-c2ccncc2)[nH]1` [TCMDC-140688], the “% Inhibition” value came out at 78.8%.
Still for that read-out and setting: to `Cc1cc(CN2CCN(CCOC(c3ccccc3)c3ccccc3)CC2)ccc1O` [TCMDC-135695] belongs -7.709%; to `CC(C)[C@H]1CC[C@H](C)C[C@@H]1OC(=O)N[C@@H](Cc1ccc(O)cc1)C(=O)NC1CCN(Cc2ccc(OCCCN(C)C)cc2)C1` (stereo partly drawn) [TCMDC-140497], 106.1%; to `COc1cc(NC(=O)c2ccc(-c3ccccc3)cc2)ccc1OCCCN1CCC(c2ccccc2)CC1` [TCMDC-141370], -49.11%.
Consider `CCC1(c2ccccc2)N=C(N)N(CCCc2ccccc2)C1=O` (stereo not drawn) [TCMDC-136547], for which the “% Inhibition” value was 23.07%.
Turning to `NC(N)=NN=Cc1cc([N+](=O)[O-])ccc1Sc1ccccc1CO` [TCMDC-137883], the “% Inhibition” value is 34.86%.
In the case of `COc1cccc(NC(=O)N2CCOC(CCN3CCC4(CCc5ccccc54)CC3)(c3ccc(Cl)c(Cl)c3)C2)c1` (stereo not drawn) [TCMDC-135330], the “% Inhibition” value is -52.33%.
The same measure, in the same setting: the figure for `O=C(Nc1ccccc1)N(Cc1ccccc1-c1cccc(CNCCc2ccccc2)c1)C1CCN(Cc2ccccc2)CC1` [TCMDC-140580] is 102.3%; for `CCc1cn2c3c(cc(C(=O)N[C@@H](Cc4ccccc4)[C@H](O)CNCC(C)C)cc13)N(C)S(=O)(=O)CC2` [TCMDC-135804] it is 36.82%.
Turning to `O=C(Nc1cccc(-c2cccc(-c3nc4ccccc4[nH]3)c2)c1)Nc1ccc2c(c1)OCO2` [TCMDC-133167], the “% Inhibition” value was 2.88%.
The same measure, in the same setting: to `Cc1cc2cc(CNCCc3ccccc3Br)ccc2nc1N` [TCMDC-138097] belongs 84.79%; to `O=C1CSc2ccc(CNC3CCN(CCc4c(Cl)cnc5ccc(F)cc45)CC3)nc2N1` [TCMDC-141960], 55.74%; to `Cc1[nH]c(C)c(-c2ccc(OCc3ccccc3C(F)(F)F)nc2)c(=O)c1Br` [TCMDC-135796], 65.1%.
On the same count and under the same terms, the figure for `COc1ccc(-c2cccc(NC(=O)c3ccc(C#N)cc3)c2)cc1CN1CCCC1` [TCMDC-132611] is 11.39%.
Still for that read-out and setting: to `Cc1ccc(CNC(=O)[C@H](CCCN)Nc2nc(Nc3ccccc3)ncc2C)cc1` [TCMDC-134947] belongs 27.45%.
As for `CN1CCN(Cc2cc(NC(=O)c3ccc(-c4ccc(Cl)cc4Cl)cc3)ccc2-c2ccccc2)CC1` [TCMDC-138839], the “% Inhibition” value is given as 21.61%.
Regarding `Cc1cccc2nc(-c3ccc(-c4cccc(CN5CCCC5CN)c4)s3)[nH]c12.O=C(O)C(F)(F)F` (stereo not drawn) [TCMDC-132997], the “% Inhibition” value is 41.54%.
On the same count and under the same terms, to `CC(C)NC[C@@H](O)[C@H](Cc1ccccc1)NC(=O)c1cc2c3c(c1)c(C(C)C)cn3CCS(=O)(=O)N2C` [TCMDC-135532] belongs 49.45%.
The same measure, in the same setting: the figure for `COc1cccc(CNC(=O)NC2CCN(c3ccnc(Nc4ccc(F)cc4)n3)C2)c1` (stereo not drawn) [TCMDC-133604] is -32.96%; for `CN1CCN(Cc2ccc(-c3ccc4c(Nc5cc(O)c(Cl)cc5F)ccnc4c3)o2)CC1` [TCMDC-138446] it is 74.65%.
Same read-out and setting: to `Cc1ccccc1NC1=NC(=S)N(c2cccc(C(F)(F)F)c2)C12CCC(C(C)(C)C)CC2` (stereo not drawn) [TCMDC-125677] belongs 20.36%; to `CC(C)[C@@H](NC(=O)NC1CCC(CCN2C3CCC2CC(OC(=O)C(CO)c2ccccc2)C3)CC1)C(O)(c1ccccc1)c1ccccc1` (stereo partly drawn) [TCMDC-136458], 45.88%.
In the case of `N#Cc1ccc(-c2ccc(C(=O)NCCCCN3CCC(c4ccncc4)CC3)cc2)cc1` [TCMDC-135811], the “% Inhibition” value is given as -0.7108%.
For `Cc1ccc2nc3sc(C(=O)NCCCN4CCC(N5CCCCC5)CC4)cc3cc2c1` [TCMDC-125157], the “% Inhibition” value is 73.7%.
Same read-out and setting: to `CCCc1cc(Cc2cnc(N)nc2N)cc(CCC)c1OCCCCC(=O)OC` [TCMDC-137290] belongs -38.14%; to `COc1ccc(CCN(C)CCCN2CCC(NC(=O)c3cccc4c(=O)c5ccccc5sc34)CC2)cc1OC` [TCMDC-131966], 103.2%; to `COc1cc(C(=O)NC2CCN(Cc3ccccc3)CC2)ccc1-c1cc2cc(Cl)c(Cl)cc2[nH]1` [TCMDC-141286], 1.884%.
Same read-out and setting: to `CCN(CC)c1ccc(C(=O)Cn2ccc(=N)cc2)cc1` [TCMDC-139029] belongs -2.203%.
For the compound `COc1cccc(C(O)CNc2ccnc(Nc3ccc(Cl)cc3)n2)c1` (stereo not drawn) [TCMDC-136575], the “% Inhibition” value came out at 5.772%.
Same read-out and setting: the figure for `O=C(/C=C/c1ccc(Cl)c(Cl)c1)NCCCCCN1CCC(NC(=O)Nc2ccc(Cl)c(Cl)c2)CC1` [TCMDC-139387] is -30.31%; for `COc1cc(NC(=O)Nc2ccc([N+](=O)[O-])cc2OC)c(OC)cc1Cl` [TCMDC-124366] it is 14.63%; for `CN(C)Cc1cccc(-c2cnc(N)c(-c3nc4ccc(S(C)(=O)=O)cc4[nH]3)c2)c1` [TCMDC-133721] it is 43.08%.
For the compound `CCc1cc(-c2n[nH]c(C(F)(F)F)c2-c2ccccc2)c(O)cc1OC` [TCMDC-123700], the “% Inhibition” value came out at 70.95%.
The same measure, in the same setting: the figure for `O=C(/C=C/c1ccc(C(F)(F)F)cc1)NCCCCCN1CCCN(C(=O)Nc2ccc(F)c(Cl)c2)CC1` [TCMDC-136107] is 77.99%; for `O=C(CCc1cnc[nH]1)Nc1cccc(-c2cccc(-c3nc4ccc(C(F)(F)F)cc4[nH]3)c2)c1` [TCMDC-132157] it is -1.759%.
Same read-out and setting: the figure for `O=[N+]([O-])c1ccc(N2CCCN(C(=S)Nc3ccc(F)cc3Br)CC2)nc1` [TCMDC-124054] is 81.59%; for `C=CCc1ccc(C[C@H](NC(=O)OC(C)(C)C)C(=O)OC)cc1` [TCMDC-138140] it is 103.3%.
Same read-out and setting: the figure for `CCCc1cc(=O)[nH]c(-n2nc(C)cc2NC(=O)c2cc3ccccc3o2)n1` [TCMDC-124939] is 13.85%.
Regarding `N#Cc1ccc2c(c1)CN(CC[C@H]1CC[C@H](NC(=O)/C=C/c3c[nH]c4ccccc34)CC1)CC2` [TCMDC-139191], for the setting “% Inhibition”, the “% Inhibition” value is given as -21.51%.
In the case of `O=C(/C=C/c1ccc(Cl)c(Cl)c1)NCCCCCN1CCC(c2c[nH]c3ccccc23)C(O)C1` (stereo not drawn) [TCMDC-139694], the “% Inhibition” value (% Inhibition) is reported as -6.926%.
Regarding `Nc1ccc(-c2ccc(NC(=O)Nc3ccccc3)cc2)cn1` [TCMDC-133409], the “% Inhibition” value came out at 8.914%.
As to `COc1ccc(CNC2CCN(C)CC2)cc1-c1ccc(S(=O)(=O)NC2CCC2)c(F)c1` [TCMDC-132263], the “% Inhibition” value came to 28.54%.
Same read-out and setting: to `CC[C@H](NC(=O)c1ccc(NC(=O)OC(C)(C)C)cc1)C(=O)N[C@@H](CO)C(=O)NCCCCc1ccccc1` [TCMDC-137189] belongs 5.299%; to `O=C(/C=C/c1ccc(Cl)c(Cl)c1)NCCCCCN1CCC(NC(=O)Nc2cc(F)ccc2F)CC1` [TCMDC-135713], -50.93%.
Take `OCCn1c(CNCCCNc2nc3ccccc3[nH]2)cc2c(Cl)cc(Cl)cc21` [TCMDC-140142]: the “% Inhibition” value is recorded as 2.661%.
Same read-out and setting: the figure for `O=C(Cn1c(CCc2cccc(F)c2F)nc(=O)c2ccccc21)N(Cc1ccc(-c2ccc(C(F)(F)F)cc2)cc1)C1CCN(C2CCOCC2)CC1` [TCMDC-136502] is 73.92%; for `CN1CCC(C(=O)N(Cc2ccc(-c3ccc(CNCCc4ccccc4)cn3)cc2)Cc2cccc(F)c2)CC1` [TCMDC-141553] it is 18.34%.
In the case of `O=C(Nc1ccc(C(=O)N2CCN(CCN3CCN(c4cccc(C(F)(F)F)c4)CC3)CC2)cc1)c1ccc(OC(F)(F)F)cc1` [TCMDC-138147], the “% Inhibition” value is -46.71%.
Same read-out and setting: to `C=C[C@]1(C)C[C@@H](OC(=O)CSC2CN3CCC2C3)[C@@]2(C)C3C(=O)CC[C@@]3(CC[C@H]2C)[C@@H](C)[C@@H]1O` (stereo partly drawn) [TCMDC-139185] belongs 16.51%.
The same measure, in the same setting: the figure for `COc1ccc(CCNc2nc(N)c3cc(OC)c(OC)cc3n2)cc1.Cl` [TCMDC-131888] is 1.23%; for `FC(F)(F)c1ccc2[nH]c(-c3ccc(-c4ccc(CNCCN5CCNCC5)cc4)s3)nc2c1` [TCMDC-132862] it is 105.5%; for `Cc1cc(CN2CCC(N3CC(c4ccccc4)(c4ccccc4)OCC3=O)C2)ccc1O` (stereo not drawn) [TCMDC-136340] it is -6.883%.
Still for that read-out and setting: to `CC(Cc1ccc(NC(=O)c2ccc(CNCc3ccccc3)cc2)cc1)N(CCc1cccc(Cl)c1)C(=O)OC(C)(C)C` (stereo not drawn) [TCMDC-139859] belongs -24.54%; to `Cc1cccc(CNc2nc(C)cc(NCCC(=O)NCc3cccc(F)c3)n2)c1` [TCMDC-134882], 28.72%.
With `CO/C(=C\C=C\c1cc2cc(Cl)c(Cl)cc2[nH]1)C(=O)NCCCCN1CCN(c2ccccc2OC)CC1` [TCMDC-139178], the “% Inhibition” value came to -64.2%.
The same measure, in the same setting: the figure for `CNC(=O)NC1CCN(Cc2c(-c3cccs3)nc3ccccc3c2C(=O)N[C@@H](C)C2CCCCC2)CC1` [TCMDC-141689] is 58%; for `CCc1cn2c3c(cc(C(=O)N[C@@H](Cc4ccccc4)[C@H](O)CNC4CCOCC4)cc13)N(C)S(=O)(=O)C2` [TCMDC-135394] it is 4.179%.
Consider `COc1ccc2nccc(N3CCC(NCCNCc4cc5c(cn4)OCCO5)C3)c2n1` (stereo not drawn) [TCMDC-134650], for which the “% Inhibition” value turned out to be 71.62%.
Still for that read-out and setting: to `Cc1[nH]c2ccccc2c1C(=O)CSc1nn(-c2ccccc2)c(=S)s1` [TCMDC-124893] belongs 60.68%; to `O=C(NCC1CC1)C1Cc2c([nH]c3ccc(Br)cc23)C2(CCN(CCc3ccccc3)CC2)N1` (stereo not drawn) [TCMDC-141180], -28.21%; to `CCC(C)NC(=O)CN1CN(c2ccccc2)C2(CCN(C(=O)c3ccc4ccccc4c3)CC2)C1=O` (stereo not drawn) [TCMDC-125174], -36.87%.
For `O=C(NCc1cccc(CN2CCOCC2)c1)c1cc(Br)cc(N2CCN(c3ccncc3)CC2)c1` [TCMDC-135152], the “% Inhibition” value was determined as 69.44%.
On the same count and under the same terms, to `CCN(CCN(C)C)Cc1ccc(-c2ccc(NS(=O)(=O)c3cccc4cccnc34)cc2)cc1` [TCMDC-136600] belongs 46.29%; to `CCCC(C)Nc1nc(C)cc(N[C@@H](CC(C)C)C(=O)NCc2ccc(C)cc2)n1` (stereo partly drawn) [TCMDC-134897], -16.22%.
Same read-out and setting: the figure for `Cc1cc(Nc2ncc3c(n2)N(C2CCC2)CC3)ccc1N1CCN(C)CC1` [TCMDC-134146] is 20.06%.
